# Most compounds without a hit are left out; they make up all but 3.4% or so of the library.
# H9c2 protect = cardioprotection against H2O2-induced cell death, primary screen, uHTS, H9c2 cells, ATPLite luminescence | H9c2 cardiomyocytes, H2O2 injury protection, 2 h | protection from H2O2 cell death, % at 20 µM | actives 0.63% (n = 360,000) | AID 588492, 2011;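 active = compounds giving at least 50% protection of heart cells from peroxide-induced death in the single-dose screen, raw or plate-pattern-corrected value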;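 also: 0% = DMSO wells with peroxide and 100% = DMSO wells without peroxide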
# Gli-Sufu antag = Gli-Sufu pathway antagonists, primary screen, luciferase luminescence, Sufu-KO-LIGHT cells, uHTS. Sufu-KO-LIGHT fibroblasts, Gli luciferase reporter luminescence. inhibition, % at 5 µM. actives 0.74% (n = 340,000). AID 588413, 2011;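 active = inhibition above about 55%, limit read from the data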;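 also: 0% = DMSO-treated cells and 100% = wells with medium but no cells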
# GalR3 antagonist = GalR3 antagonists in HEK293 cells, primary screen, cell-based, fluorescence readout | AID 651719, 2012 | inhibition, % at 3 µM | actives 0.44% (n = 360,000) | HEK293 GalR3-CNG cAMP membrane potential fluorescence; galR3 body fused to GalR1 C-terminus | Galanin receptor type 3 (Homo sapiens), O60755;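 active = inhibition above the screen-wide average plus 3 SD, cut at about 13% in these data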;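 also: forskolin and galanin both at EC90 stimulate the cells; cAMP rise reported by CNG channel membrane potential dye signal; 0% = forskolin plus galanin with DMSO and 100% = forskolin alone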
# Target sequence (O60755 1-299 limits assumed): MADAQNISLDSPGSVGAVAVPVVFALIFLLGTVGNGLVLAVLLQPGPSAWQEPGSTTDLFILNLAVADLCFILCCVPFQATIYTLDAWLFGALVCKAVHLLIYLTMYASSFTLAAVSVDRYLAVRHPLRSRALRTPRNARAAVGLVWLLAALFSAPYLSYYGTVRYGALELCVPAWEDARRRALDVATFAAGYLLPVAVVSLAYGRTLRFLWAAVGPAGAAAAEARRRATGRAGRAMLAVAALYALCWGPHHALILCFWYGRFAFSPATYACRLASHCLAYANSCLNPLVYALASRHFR
# GAA850 FXN act = FXN promoter activators, primary screen, cell-based, luciferase luminescence, HEK293 lucGAA850 | HEK293 lucGAA850 FXN promoter luciferase reporter, 24 h; percent of 10 µM SAHA response | activation, % at 6 µM | actives 0.56% (n = 360,000);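 active = activation above the average of all compounds screened plus 3 SD, cutoff fixed separately per campaign, cut at about 7.5% in these data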;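 also: 0% = DMSO wells and 100% = 10 µM SAHA wells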
# SMARCA2 activ = SMARCA2 (BRM) function activators, primary screen, cell-based, luminescence, high throughput; MG213 cells, MMTV-luciferase reporter, dexamethasone, overnight; activation, % at 9.1 µM; actives 1% (n = 370,000); in the data active = activation above about 7.8%;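 also: 0% = vehicle wells and 100% = reference activator wells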
# COUP-TFII inh = NR2F2 transcriptional activity inhibitors, primary screen, cell-based, luciferase reporter, HEK293T, luminescence | COUP transcription factor 2 (Homo sapiens), P24468 | HEK293T NGFI-A luciferase reporter | inhibition, % at 8.6 µM | actives 0.7% (n = 370,000) | AID 686940, 2013;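 active = inhibition above a per-plate cutoff, mean inhibition of test wells between control levels plus 3 SD, cut at about 38% in these data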;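 also: cells cotransfected with COUP-TFII expression vector driving the NGFI-A reporter; 0% = median of COUP-TF2 test wells and 100% = reporter-only cells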
# SMARCA2 act conf = SMARCA2 (BRM) function activators, confirmation, cell-based, luminescence, triplicate; shares compounds with SMARCA2 activ; MG213 cells, MMTV-luciferase with dexamethasone, overnight; MG213 cells expressing E1A, Rb sequestered; DMSO wells 0%, reference activator 100%; actives 30% (n = 3,500); activation, % at 9.1 µM;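 active = activation above its plate's cutoff, the mean activation of tested wells plus 3 SD, cut at about 7.9% in these data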
# VP16 Luc act = GAL4-VP16 luciferase reporter activation, counter-screen for SMARCA2 (BRM) activator project, cell-based, pG5luc, luminescence, high throughput. shares compounds with SMARCA2 activ. HEK293 GAL4-VP16 pG5luc reporter; scaled: DMSO wells 0%, SAHA wells 100%. activation, % at 9.1 µM. actives 41% (n = 3,500);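 active = activation above the solvent-only control well mean plus 3 SD, averaged across control plates, cut at about 5.2% in these data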
# * marks the source's active call; other numbers are inactive results; · = not tested or not shown.
SMILES,H9c2 protect,Gli-Sufu antag,GalR3 antagonist,GAA850 FXN act,SMARCA2 activ,COUP-TFII inh,SMARCA2 act conf,VP16 Luc act
O=S1(=O)c2c(NCc3ccco3)cccc2Oc2ccccc2CN1Cc1cn(Cc2ccc(C(F)(F)F)cc2)nn1,·,·,·,·,-4,3,·,·
CC1CCCN(C(=O)c2ccc3c(c2)OCCO3)C1 (centres undefined),-1,-10,-7,3,9.9*,-11,1,5.5*
COc1ccc(C(=O)NC2CCCCC2)cc1S(=O)(=O)N1CCOCC1,-7,-14,-8,0,15*,11,-2,-1
CC1=C(C(=O)N(C(C)C)C(C)C)CC(CC(=O)NC(c2ccccc2)c2ccccc2)C(=O)N1Cc1ccc(C(C)(C)C)cc1 (centres undefined),-2,·,-8,·,-4,12,·,·
OC(c1ccccc1)c1ccncc1 (centres undefined),-3,-10,4,0,1,11,·,·
COC(=O)C(C)N1C(=O)S/C(=C\c2ccc(-c3ccc(C(=O)O)cc3C)o2)C1=O (centres undefined),-4,-15,-4,3,11*,-21,9.8*,10*
O=C(Cc1ccccc1)Nc1nc(-c2cccs2)cs1,-18,-24,-4,5,11*,-21,3,6.4*
c1ccc(C2Nc3ccccc3-c3nc4ccccc4n32)nc1 (centres undefined),-2,-8,-7,0,10*,-42,1,1
CC(=O)c1c(C(C)=O)c(C)n(-c2ccc(N)c(C)c2)c1C,-1,-14,-5,1,3,11,·,·
COc1ccc(OCC(=O)OC(C)CN2CCOCC2)cc1 (centres undefined),2,3,-3,-2,8.8*,14,0,0
Cc1nc(NC(=O)/C=C/c2ccco2)sc1C,-1,18,-7,1,10*,-34,7,7.6*
CC(C)C[C@H]1CN(CCCC[C@H]2CNC(=O)C(=O)N2CCC2CCCCC2)C(=O)C(=O)N1CC1CCCCC1,·,·,2,·,-3,11,·,·
COc1ccc(OC)c(/C=C2\SC(N3CCCCC3)=NC2=O)c1,3,4,-12,2,8.0*,-3,3,4
FC(F)(F)c1cnc(/C=C/Nc2ccccc2Cl)c(Cl)c1,-1,26,-4,-1,6,3,·,·
Cc1ccc(O)c(NC(=O)C2CCCN2C(=O)OCc2ccccc2)c1 (centres undefined),0,-3,-6,-1,9.6*,4,-1,1
CC(C)COC(=O)c1ccc2c(c1O)C(=O)c1ccccc1C2=O,-10,-107,-2,-1,8.7*,-57,4,4
COc1cc(/C=C/C(=O)OCC(=O)Nc2ccc(Cl)cn2)ccc1O,7,-3,-1,0,10*,8,4,1
CCOC(=O)C1=C(C)Nc2ccccc2N/C1=N\S(=O)(=O)c1cc(C(=O)O)ccc1Cl,19,1,-1,0,2,6,·,·
CCOC(=O)NC(=O)C(=CNc1ccc(C)cc1)C(=O)NC(=O)OCC,10,-4,-6,0,-4,-3,·,·
O=C(Nc1ccccc1)[C@@H]1CCCN1S(=O)(=O)c1ccc(Cl)cc1,5,3,-6,0,0,1,·,·
O=C(C[C@H]1C/C=C\C[C@H](NC(=O)OCC2c3ccccc3-c3ccccc32)C(=O)O[C@@H](c2ccccc2)CNC1=O)NCCO,-28,27,-7,1,-4,11,·,·
CC(C)C(Cl)=NOC(=O)Nc1ccc(S(N)(=O)=O)cc1,-21,17,-2,3,47*,-8,-13,0
O=C(NCc1cccs1)c1cc(-c2cccs2)on1,0,-56,-4,4,2,-28,·,·
O=c1cc(-c2ccccc2)oc2ccccc12,6,-40,-3,5,4,-32,·,·
CC(=O)Nc1ccc(NC(=O)CCc2nc3ccccc3c(=O)[nH]2)cc1,11,-3,-7,1,0,0,·,·
SMILES,H9c2 protect,Gli-Sufu antag,GalR3 antagonist,GAA850 FXN act,SMARCA2 activ,COUP-TFII inh,SMARCA2 act conf,VP16 Luc act
COCCN(CC(=O)Nc1cccc(C)c1C)C(=O)c1ccc2ccccc2n1,-2,-11,-6,4,9.0*,-24,6,2
Cc1ccc(NC(=O)COc2ccccc2C(=O)NCc2ccccc2)cc1,-4,-2,-3,0,1,-2,·,·
O=C(Nc1cc(Cl)ccc1F)C1=COCCO1,-2,3,-3,1,-1,-19,·,·
O=C(NCc1ccc(F)cc1)C(c1cccnc1)N(C(=O)c1csnn1)c1ccccc1 (centres undefined),0,-7,-7,-2,9.0*,18,-4,0
O=C(NC1CCCC1)C1C(c2ccc(C(F)(F)F)cc2)=Nc2ccccc2N1C(=O)c1ccccc1 (centres undefined),·,·,-8,·,13*,-31,4,5.8*
COCCNC(=O)COC(=O)c1cc(-c2ccc(OC)cc2)nc2ccccc12,-4,-20,-1,3,0,10,·,·
CS(=O)(=O)CCC(C(=O)OCc1ccc(Cl)cc1)N1C(=O)c2ccccc2C1=O (centres undefined),-5,-4,6,3,1,19,·,·
Cc1ccc(-c2noc(CSc3ccccc3)n2)cc1,-13,-115,-6,4,9.3*,-34,3,8.2*
COc1ccccc1Cc1c(-c2ccccc2)nc2ccc(Cl)cn12,-1,·,0,·,11*,-22,3,4
CC(C)(C)OC(=O)N/N=C/c1ccc(Br)cc1,-4,-80,-6,4,8.2*,-46,8.3*,10*
COc1ccc(-c2cc(C#N)nc(Cl)n2)cc1,-4,-3,-3,6,21*,0,41*,2
Cc1ccc(NC(=O)CSc2nnc(-c3cnccn3)n2Cc2ccco2)cc1,-1,-16,-5,1,23*,15,-4,0
O=C(NC(=S)N1CCc2ccccc21)c1ccccc1,-10,-7,-8,2,8.5*,-3,2,1
O=C(CN1CCCCC1)Nc1nc(-c2ccc(Cl)cc2)cs1,-7,2,-9,2,2,2,·,·
